High-throughput results: PubChem, National Center for Advancing Translational Sciences (NCATS)
NTMT1 inh = Primary qHTS for Inhibitors of N-terminal methyltransferase 1 (NTMT1): MTaseGlo Assay; N-terminal Xaa-Pro-Lys N-methyltransferase 1 (Homo sapiens), Q9BV86; NTMT1 MTase-Glo SAH luminescence, purified enzyme; Potency, µM (top dose mostly 114 µM), for inactives: top-dose activity change, negative = inhibition, most hits filed as inhibitors; 2.5% of 59,000 active; AID 1645870, 2021;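 further: plate controls were DMSO vehicle for no effect and no enzyme for full effect; nearly all actives have a fitted effect of over 65% in size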
mTORC1 inh = Acumen qHTS Assay for Inhibitors of the mTORC1 Signaling Pathway in MEF (Tsc2-/-, p53-/-) Cells: Sytravon; Tsc2-/- p53-/- MEF, phospho-rpS6 immunofluorescence/PI, 24 h; Potency, µM (top dose mostly 38.3 µM), for inactives: at the top dose activity change, negative = inhibition, usual class: inhibitors; 0.78% of 44,000 active; AID 493208, 2011;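 further: plate controls were DMSO for no effect and rapamycin for full effect; nearly all actives have a fitted effect of over 50% in size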
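Read-out: phospho-S6 Alexa-488 intensity over PI intensity per well, scored as % active cells using thresholds from rapamycin (7.5 nM) and DMSO controls. Tsc2-/-, p53-/- MEFs exposed to compound for 24 h; PI cell count recorded as viability.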
PMP22 txn = Cell-based coincidence reporter assay to measure PMP22 gene transcription in S16 Pmp22-F2sN cells - Primary screen; S16 Pmp22-F2sN Schwann cells, FLuc/NLuc coincidence luminescence, 24 h; Potency, µM (titrated, usually from 57.5 µM), for the others: top-dose activity change, negative = inhibition, usual class: inhibitors; 2% of 43,000 active; active means clear falling dose curves in both reporters; inconclusive means both reporters move, but less clearly or upward; inactive means either reporter flat; the % is the NLuc reporter signal; further: on the % scale 0 is the no-effect control and ±100 the full control effect
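Reporter cells (S16 Pmp22-F2sN, 500–1,000 per well) exposed to compounds for 24 h, 37C, 5% CO2; lysis with FLuc read after 10 min, then Stop&Glo and NLuc read after 10 min.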
S16 viability = Cell viability qHTS assay in S16 Pmp22-F2sN cells | S16 Pmp22-F2sN Schwann cells (luciferase reporters placed in the Pmp22 gene) viability, CellTiter-Glo, 24 h | Potency, µM (highest dose often 57.5 µM), without a hit: top-dose activity change, negative = cytotoxicity, actives largely listed as cytotoxic | 0.48% of 43,000 active | AID 1508642, 2021; further: on the % scale 0 is the no-effect control and ±100 the full control effect; nearly all actives have a fitted effect of over 65% in size
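CellTiter-Glo counter-screen, qHTS, 1536-well. Cells: S16(c9) Pmp22-F2sN, 500-1,000/well in DMEM + 10% FBS. Cpd 23 nL pin transfer, 24 h, 37C/5% CO2. Read: luminescence, CCD imager.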
SKOV3 invasion = Primary qHTS assay for Inhibitors of ovarian cancer metastasis using an organotypic tumor microenvironment (TME) model | Potency, µM (doses to about 45.8 µM), without a hit: at the top dose activity change, negative = inhibition, actives largely listed as inhibitors | 0.1% of 46,000 active | SKOV3ip1-GFP adhesion/invasion on 3D omental model, fluorescence;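 further: plate controls were DMSO wells for no effect and tomatine positive control wells for full effect; nearly all actives have a fitted effect of over 65% in size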
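qHTS, 4-pt dose (0.36-46 umol/L); SKOV3ip1-GFP, 1,200 cells/well, no FBS; primary omental fibroblast/mesothelial co-culture 48 h pre-grown; 2 h RT + 16 h 37 C; PBS wash, 4% PFA; GFP count 488/509 nm.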
GALC G270D act = A Novel Cell-Based Assay to Identify Small Molecules for B -Galactocerebrosidase; P54803; 145M-Twi-hGALC-G270D cells, HMU-beta-Gal fluorescence, 48 h; Potency, µM (series often up to 57.5 µM), hits mostly activators; 0.1% of 45,000 active; AID 1159614, 2016; further: 0% is about no effect; nearly all actives have a fitted effect of over 65% in size
Target sequence (P54803 whole entry G286D): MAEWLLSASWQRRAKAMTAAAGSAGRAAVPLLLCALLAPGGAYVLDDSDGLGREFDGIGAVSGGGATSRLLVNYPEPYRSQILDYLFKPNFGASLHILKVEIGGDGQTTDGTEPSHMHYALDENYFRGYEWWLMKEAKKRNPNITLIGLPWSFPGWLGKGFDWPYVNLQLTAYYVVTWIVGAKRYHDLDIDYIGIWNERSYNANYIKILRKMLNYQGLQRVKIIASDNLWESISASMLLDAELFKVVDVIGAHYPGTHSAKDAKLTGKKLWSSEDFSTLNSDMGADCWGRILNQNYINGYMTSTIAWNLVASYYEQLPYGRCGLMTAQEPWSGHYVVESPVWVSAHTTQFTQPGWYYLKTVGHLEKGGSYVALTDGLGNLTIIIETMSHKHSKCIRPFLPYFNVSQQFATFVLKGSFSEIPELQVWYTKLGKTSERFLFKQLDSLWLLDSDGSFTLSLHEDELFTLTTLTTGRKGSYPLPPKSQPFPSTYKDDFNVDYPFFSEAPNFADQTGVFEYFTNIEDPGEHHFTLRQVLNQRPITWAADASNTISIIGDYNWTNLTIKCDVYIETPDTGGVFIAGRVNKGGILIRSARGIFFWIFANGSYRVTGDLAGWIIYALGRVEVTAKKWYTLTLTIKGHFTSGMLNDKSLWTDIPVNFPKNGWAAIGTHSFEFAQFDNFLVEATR
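qHTS, 1536-well; 145M-Twi-hGALC-G270D cells (WT line also made) in DMEM/F12 + 10% FBS; compound incubation on live cells; HMU-β-gal 0.1 mM final, pH 5.2, NaTC; carbonate stop; fluorescence increase = enhanced residual activity.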
The depositor's hits bear a star; ! = not active in a repeat; [ ] = another dose, or the depositor's remark. The list is not random: actives were taken first. Their share in the collection is about 3.6%. Unless noted, the call rests on the fitted dose curve; in most records, active means well fitted curve in the direction sought with a large enough effect; inconclusive means small, poorly fitted or top-dose-only effect, or another doubt; inactive means no such curve, though single readings can be large; an effect the other way counts as inactive or inconclusive. Potency means the concentration at half of the fitted maximal effect.

What do the screens show for `Cc1ccc(CNCc2ccccc2)s1`?
NTMT1 inh: 8%; mTORC1 inh: 5%; PMP22 txn: -17%; S16 viability: 1%; SKOV3 invasion: -4%; GALC G270D act: inactive

Results for O=C(NCCc1ccccc1)C1CCN(c2nc(-c3ccc(Br)cc3)cs2)CC1 ?
NTMT1 inh: 5µM*

How did COc1ccccc1NC(=O)c1c(NCc2ccc(OC)c(OC)c2OC)sc2c1CCCC2 do in these assays?
NTMT1 inh: 10%; mTORC1 inh: -10%; PMP22 txn: 5µM*; S16 viability: inconclusive; SKOV3 invasion: 13%; GALC G270D act: inactive

Results for NCCCC[C@H](NC(=O)[C@@H](NC(=O)[C@H](Cc1c[nH]c2ccccc12)NC(=O)[C@H](CCCCN)NC(=O)[C@H](CCCCN)NC(=O)[C@H](Cc1c[nH]c2ccccc12)NC(=O)[C@H](Cc1c[nH]c2ccccc12)NC(=O)[C@H](CCCCN)NC(=O)[C@@H](N)CCCCN)C(c1ccccc1)c1ccccc1)C(N)=O ?
NTMT1 inh: 22µM*

What do the screens show for `Cc1cccc(N2CCN(c3ncnc4onc(C)c34)CC2C)c1` (stereo not given)?
NTMT1 inh: -6%; mTORC1 inh: -2%; PMP22 txn: 11µM*; S16 viability: inconclusive; SKOV3 invasion: -4%; GALC G270D act: inactive

Results for O=C(O)C(O)Cc1ccc(O)c(O)c1 (stereo not given) ?
NTMT1 inh: 89µM*!; SKOV3 invasion: -24%

How did CCC1=Nc2cc(C(=O)NC3CCCC3)ccc2Sc2ccc(Br)cc21 do in these assays?
NTMT1 inh: 35%; mTORC1 inh: -26%; PMP22 txn: 10µM*; S16 viability: inconclusive; SKOV3 invasion: inactive; GALC G270D act: inactive

How did CCOc1ccc(S(=O)(=O)N(C(=O)c2ccncc2)c2ccc3oc(C)c(C(=O)OC)c3c2)cc1 do in these assays?
NTMT1 inh: 2%; mTORC1 inh: 5.2µM*; PMP22 txn: inconclusive; S16 viability: inconclusive; SKOV3 invasion: inactive; GALC G270D act: inactive

How did COc1cc(-n2c(=O)c3ccccc3n(Cc3cccc(Cl)c3)c2=O)cc(OC)c1OC do in these assays?
NTMT1 inh: 89µM*; mTORC1 inh: 5%; PMP22 txn: inconclusive; S16 viability: inconclusive; SKOV3 invasion: -24%; GALC G270D act: inactive

How did CCCN1C(=O)C(O)(CC(=O)c2ccc(CC)cc2)c2ccccc21 (stereo not given) do in these assays?
NTMT1 inh: 9%; mTORC1 inh: 15µM*; PMP22 txn: 6%; S16 viability: -25%; SKOV3 invasion: 9%; GALC G270D act: inactive

What do the screens show for `Nc1ccc(C(=O)OCC(O)CO)cc1` (stereo not given)?
NTMT1 inh: 20%[57.5 µM]; GALC G270D act: inactive

Results for COc1ccccc1NC(=O)c1cnc(SCC(=O)N2CCOCC2)n(C)c1=O ?
NTMT1 inh: -1%; mTORC1 inh: -8%; PMP22 txn: 11µM*; S16 viability: 18%; SKOV3 invasion: -14%; GALC G270D act: inactive

How did Cc1ccc(CNc2ccc(N3CCNCC3)cc2)cc1 do in these assays?
NTMT1 inh: 4%[57.5 µM]

What do the screens show for `CC(C)c1cc(C(C)C)c(CC(=O)NS(=O)(=O)Oc2c(C(C)C)cccc2C(C)C)c(C(C)C)c1`?
NTMT1 inh: 40µM*!; SKOV3 invasion: -11%

What do the screens show for `Nc1nc(Nc2ccc3c(c2)CCC(N2CCCC2)CC3)nn1-c1cc2c(nn1)-c1ccccc1CCC2` (stereo not given)?
NTMT1 inh: 40µM*

How did CC/C(=C(/c1ccc(/C=C/C(=O)O)cc1)c1ccc2[nH]ncc2c1)c1ccc(F)cc1Cl do in these assays?
NTMT1 inh: 32µM*

Results for CC12CCC(C(OC3OC(COC4OCC(O)(CO)C4O)C(O)C(O)C3O)C1)C(C)(C)O2 (stereo not given) ?
NTMT1 inh: 31%[29.8 µM]

What do the screens show for `COc1ccc(C(=O)Nc2ccc3oc(-c4cc(Cl)ccc4Cl)nc3c2)cc1Br`?
NTMT1 inh: 79µM*; mTORC1 inh: -1%; PMP22 txn: inconclusive; S16 viability: 30%; SKOV3 invasion: 19%; GALC G270D act: inactive

What do the screens show for `COc1ccccc1CNC(=O)CCCn1c(=O)c2cccn2c2ccccc21`?
NTMT1 inh: -3%; mTORC1 inh: 18µM*; PMP22 txn: inconclusive; S16 viability: -4%; SKOV3 invasion: 12%; GALC G270D act: inactive

What do the screens show for `Cc1ccc(-n2[nH]c(C)c(N=Nc3cccc(-c4cccc(C(=O)O)c4)c3O)c2=O)cc1C`?
NTMT1 inh: 35µM*!; SKOV3 invasion: -8%; GALC G270D act: inactive

What do the screens show for `COc1ccc(CNC(=O)c2cc(-c3ccc(Br)s3)nc3ccccc23)cc1`?
NTMT1 inh: 2%; mTORC1 inh: -7%; PMP22 txn: inconclusive; S16 viability: -4%; SKOV3 invasion: inactive; GALC G270D act: inactive

How did c1ccc(N2CCN(c3ncnc4c3nc3n4CCCC3)CC2)cc1 do in these assays?
NTMT1 inh: 0%; mTORC1 inh: 1%; PMP22 txn: inconclusive; S16 viability: inconclusive; SKOV3 invasion: 16%; GALC G270D act: inactive

How did FC(F)(F)c1cccc(-c2nc(NCc3ccc(-c4ccnc(C(F)(F)F)c4)cc3)c3ccccc3n2)c1 do in these assays?
NTMT1 inh: 24%

Results for O=C1CCCC2=C1C(c1[nH]ncc1Cl)N=C(Nc1nc3cc([S+](=O)([O-])N4CCCC4)ccc3o1)N2 (stereo not given) ?
NTMT1 inh: -12%[57.5 µM]

Results for O=C(/C=C/c1ccccc1)O[C@@H]1[C@@H](CO)O[C@@](CO)(O[C@H]2O[C@H](CO)[C@@H](O)[C@H](O)[C@H]2O)[C@H]1O ?
NTMT1 inh: 7%[29.8 µM]

What do the screens show for `COc1cc(O[C@@H]2O[C@H](CO)[C@@H](O)[C@H](O)[C@H]2O)c(CCC(=O)OC[C@H]2O[C@@H](Oc3cc(OC)c(C4OC(=O)C(C)(O)C4O)cc3CCC(=O)O)[C@H](O)[C@@H](O)[C@@H]2O)cc1C1OC(=O)C(C)(O)C1O` (stereo not given in full)?
NTMT1 inh: -7%[12.6 µM]
